One may read the AC50 as the midpoint of the concentration-response curve, whichever way the signal moves.

Read-out in assay [1]: E-selectin (Homo sapiens) (UniProt P16581)
As to the kind of experiment: BSK_SAg_Eselectin: BioMAP Diversity Plus: SAg Assay for Eselectin Biomarker Activity (AID 2283091). Conditions: primary human HUVEC with PBMC; actives raise or lower the signal. The method in brief:
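Human umbilical vein endothelial cells co-cultured with peripheral blood mononuclear cells, SAg system. E-selectin is measured by ELISA 24 h after dosing and fitted bidirectionally against DMSO. Cytotoxicity is checked by SRB staining of parallel cultures.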

Read-out in assay [2]: Monokine induced gamma interferon (MIG), CXCL9 (gene 4283)
As to the kind of experiment: BSK_SAg_MIG: BioMAP Diversity Plus: SAg Assay for Monokine induced gamma interferon (MIG) Biomarker Activity (AID 2283092). The settings on record: primary human HUVEC with PBMC; actives raise or lower the signal. In outline:
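Endothelial cells and PBMC were co-cultured, exposed to test chemicals, and sampled 24 h later. MIG was measured by ELISA, and responses were fitted in both directions relative to DMSO.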

Assay [3] can be described thus: BSK_SAg_PBMCCytotoxicity: PBMC Cytotoxicity Assessment in the BioMAP Diversity Plus: SAg Assay (AID 2283093).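 Also: PBMC viability measured as Alamar Blue reduction fluorescence at 546/580 nm; fitted both ways against DMSO so a hit may be loss or gain of signal.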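 As to AC50: PBMC superantigen activated with SEB plus TSST-1 one hour after compound addition.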 The settings on record: primary human HUVEC with PBMC. The method in brief: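 Alamar Blue reduction (6 h, ex/em 546/580 nm) read after 90 h culture of PBMC pre-dosed 1 h then stimulated with SEB plus TSST-1, 20 ng/mL each. Gain or loss of signal fitted relative to DMSO.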

Read-out in assay [4]: Interleukin-8 (IL8), CXCL8 (gene 3576)
In words: BSK_SAg_IL8: BioMAP Diversity Plus: SAg Assay for Interleukin-8 (IL8) Biomarker Activity (AID 2283094). The settings on record: primary human HUVEC with PBMC; actives raise or lower the signal. In outline: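 HUVEC/PBMC co-culture, 24 h post-dose; IL-8 by ELISA. Gain or loss of signal fitted bidirectionally vs DMSO baseline.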

The nature of assay [5]: BSK_SAg_Proliferation: Cell Proliferation Assessment in the BioMAP Diversity Plus: SAg Assay (AID 2283095).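 Also: relative cell number as total protein by SRB absorbance in sub-confluent culture.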 Conditions: primary human HUVEC with PBMC. In outline: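 HUVEC/PBMC co-culture, 96-well. TCA-fixed (10%), 0.1% SRB stain, A560 at 96 h. Protein content used as viability readout; bidirectional fitting vs DMSO control.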
Assay [6] can be described thus: BSK_SAg_SRB: Viability Assessment in the BioMAP Diversity Plus: SAg Assay (AID 2283096).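 Also: cells read one day after compound addition; hits may be either gain or loss of signal compared with DMSO.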 Conditions: primary human HUVEC with PBMC. In outline:
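SRB absorbance at 560 nm served as the viability read-out. Cells (HUVEC plus peripheral blood mononuclear cells) were TCA-fixed and stained 24 h post-dosing; activity fitted in both directions against DMSO controls.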

Assay [7] addresses human CYP2B6, CYP2B6 (gene 1555) (UniProt P20813). In words: NVS_ADME_hCYP2B6: NovaScreen (NVS) CYP450-related Enzyme Activity (ADME) Assay for human CYP2B6 (AID 2283101; active = hit-call score of the fitted dose curve at least 0.9, where 1 is the maximum). In outline:
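Cell-free recombinant enzyme assay with a fluorogenic substrate; fluorescence intensity read 1 hour after dosing. Loss of signal relative to acetonitrile negative control indicates inhibition. Primary screen run in duplicate at 10 uM, actives then tested in concentration series.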

Assay [8] concerns the target human CYP2C9, CYP2C9 (gene 1559) (UniProt P11712). In words: NVS_ADME_hCYP2C9: NovaScreen (NVS) CYP450-related Enzyme Activity (ADME) Assay for human CYP2C9 (AID 2283108; active = hit-call score of the fitted dose curve at least 0.9, where 1 is the maximum). In outline:
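Fluorescence readout of CYP2C9 activity (SF9-expressed human enzyme) at 0.75 h. The primary screen used 10 uM in duplicate, with concentration-response follow-up for actives; acetonitrile was the negative control.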

For assay [9], the target named is Cytochrome P450 3A4 (Homo sapiens) (UniProt P08684). In words: NVS_ADME_hCYP3A4: NovaScreen (NVS) CYP450-related Enzyme Activity (ADME) Assay for human CYP3A4 (AID 2283110; active = hit-call score of the fitted dose curve at least 0.9, where 1 is the maximum). In outline:
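Compounds screened in duplicate at 10 uM, with follow-up concentration-response for actives, against insect-cell-expressed recombinant enzyme. Activity read by fluorescence 0.33 h after dosing; loss of signal versus acetonitrile control indicates inhibition.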

The target in assay [10] is human CYP1A2, CYP1A2 (gene 1544) (UniProt P05177). As to the kind of experiment: NVS_ADME_hCYP1A2: NovaScreen (NVS) CYP450-related Enzyme Activity (ADME) Assay for human CYP1A2 (AID 2283102; active = hit-call score of the fitted dose curve at least 0.9, where 1 is the maximum). The method in brief: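 Recombinant human CYP1A2 from insect cells, cell-free, fluorogenic substrate; read 0.5 h after dosing with loss of fluorescence signal indicating inhibition. Primary screen in duplicate at 10 uM, acetonitrile as negative control.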

The target of assay [11] is human CYP2D6, CYP2D6 (gene 1565) (UniProt P10635). In words: NVS_ADME_hCYP2D6: NovaScreen (NVS) CYP450-related Enzyme Activity (ADME) Assay for human CYP2D6 (AID 2283107; active = hit-call score of the fitted dose curve at least 0.9, where 1 is the maximum). In outline:
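Cell-free assay using recombinant human CYP2D6 expressed in insect cells, with a fluorogenic substrate read after 1 h. Primary screen in duplicate at 10 uM; actives followed up in concentration series. Loss of signal fitted relative to acetonitrile.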

Assay [12] concerns the target human Acid Phosphatase 1 (ACP1), ACP1 (gene 52) (UniProt P24666). In words: NVS_ENZ_hACP1: NovaScreen (NVS) Enzymatic Assay for human Acid Phosphatase 1 (ACP1) (AID 2283136; active = hit-call score of the fitted dose curve at least 0.9, where 1 is the maximum). The method in brief: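 Cell-free fluorescence read-out of phosphatase activity, substrate and product separated by mobility shift, taken 1.5 h after compound addition; protein produced in Sf9. Single 25 uM duplicate screen, followed by concentration series for actives, scored as signal loss relative to DMSO.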

The target in assay [13] is human CYP1A1, CYP1A1 (gene 1543) (UniProt P04798). In words: NVS_ADME_hCYP1A1: NovaScreen (NVS) CYP450-related Enzyme Activity (ADME) Assay for human CYP1A1 (AID 2283100; active = hit-call score of the fitted dose curve at least 0.9, where 1 is the maximum). In outline:
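Recombinant CYP1A1 with a fluorogenic substrate, cell-free, read 1 h after dosing; acetonitrile as negative control. Single-concentration screen at 10 uM in duplicate, then concentration-response up to 20 uM for chemicals meeting ~30% inhibition threshold.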

Assay [14] has as its target Cytochrome P450 2C19 (Homo sapiens) (UniProt P33261). As to the kind of experiment: NVS_ADME_hCYP2C19: NovaScreen (NVS) CYP450-related Enzyme Activity (ADME) Assay for human CYP2C19 (AID 2283113; active = hit-call score of the fitted dose curve at least 0.9, where 1 is the maximum;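 also: potency for inhibition seen as loss of fluorescent signal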). In outline:
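Cell-free recombinant human CYP2C19 from insect cells, fluorescent substrate; activity read by fluorescence intensity 1 h after dosing. Primary screen in duplicate at 10 uM; actives retested in concentration series. Signal loss versus acetonitrile negative control.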

In assay [15] the target is human AKT serine/threonine Kinase 1 (AKT1), AKT1 (gene 207) (UniProt P31749). In words: NVS_ENZ_hAKT1: NovaScreen (NVS) Enzymatic Assay for human AKT serine/threonine Kinase 1 (AKT1) (AID 2283138; active = hit-call score of the fitted dose curve at least 0.9, where 1 is the maximum). In outline: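 Fluorescence and mobility-shift readout of kinase activity, taken 1 h post-dosing in a cell-free format with recombinant protein. Primary screen at 25 uM in duplicate; hits (e.g. 30% inhibition) retested in concentration series topping at 50 uM.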

Assay [16] concerns the target human Caspase 5 (CASP5), CASP5 (gene 838) (UniProt P51878). As to the kind of experiment: NVS_ENZ_hCASP5: NovaScreen (NVS) Enzymatic Assay for human Caspase 5 (CASP5) (AID 2283137; active = hit-call score of the fitted dose curve at least 0.9, where 1 is the maximum). The method in brief:
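Fluorescent substrate readout of CASP5 activity (loss-of-signal), measured 2 h post-dose. Protein expressed in E. coli. Primary screen duplicate at 25 uM; actives meeting threshold (e.g., 30% inhibition) rerun singleton, max 50 uM.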

The target in assay [17] is human Beta-secretase (BACE), BACE1 (gene 23621) (UniProt P56817). As to the kind of experiment: NVS_ENZ_hBACE: NovaScreen (NVS) Enzymatic Assay for human Beta-secretase (BACE) (AID 2283140; active = hit-call score of the fitted dose curve at least 0.9, where 1 is the maximum;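 also: hits are inhibitors that reduce fluorescent substrate signal versus DMSO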). In outline:
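SF9-expressed enzyme, cell-free; fluorescent substrate readout after 1 h. Screened at 25 uM single concentration, duplicate; hits retested in concentration series. Activity relative to DMSO baseline, loss-of-signal.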

Records with an inconclusive call do not appear. Activity calls are given as the source filed them. The calls were made as follows, unless noted: active = hit-call score of the fitted dose curve at least 0.9, where 1 is the maximum; inactive = score below 0.9.

human AKT serine/threonine Kinase 1 (AKT1), AKT1 (gene 207), sequence (P31749 whole entry, looked up): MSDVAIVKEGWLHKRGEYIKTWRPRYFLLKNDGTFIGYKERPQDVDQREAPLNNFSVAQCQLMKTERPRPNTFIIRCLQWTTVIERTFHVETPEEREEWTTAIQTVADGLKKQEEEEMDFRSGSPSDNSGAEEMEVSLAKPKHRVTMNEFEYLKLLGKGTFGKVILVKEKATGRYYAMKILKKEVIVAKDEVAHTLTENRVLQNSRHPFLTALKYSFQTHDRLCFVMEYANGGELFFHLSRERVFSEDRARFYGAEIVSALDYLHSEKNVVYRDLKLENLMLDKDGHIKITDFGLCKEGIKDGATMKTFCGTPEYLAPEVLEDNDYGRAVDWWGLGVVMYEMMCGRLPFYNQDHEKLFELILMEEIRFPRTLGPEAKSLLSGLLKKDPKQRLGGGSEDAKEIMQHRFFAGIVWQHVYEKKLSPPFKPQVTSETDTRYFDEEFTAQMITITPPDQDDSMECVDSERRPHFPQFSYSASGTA
E-selectin (Homo sapiens), sequence (P16581 whole entry, looked up): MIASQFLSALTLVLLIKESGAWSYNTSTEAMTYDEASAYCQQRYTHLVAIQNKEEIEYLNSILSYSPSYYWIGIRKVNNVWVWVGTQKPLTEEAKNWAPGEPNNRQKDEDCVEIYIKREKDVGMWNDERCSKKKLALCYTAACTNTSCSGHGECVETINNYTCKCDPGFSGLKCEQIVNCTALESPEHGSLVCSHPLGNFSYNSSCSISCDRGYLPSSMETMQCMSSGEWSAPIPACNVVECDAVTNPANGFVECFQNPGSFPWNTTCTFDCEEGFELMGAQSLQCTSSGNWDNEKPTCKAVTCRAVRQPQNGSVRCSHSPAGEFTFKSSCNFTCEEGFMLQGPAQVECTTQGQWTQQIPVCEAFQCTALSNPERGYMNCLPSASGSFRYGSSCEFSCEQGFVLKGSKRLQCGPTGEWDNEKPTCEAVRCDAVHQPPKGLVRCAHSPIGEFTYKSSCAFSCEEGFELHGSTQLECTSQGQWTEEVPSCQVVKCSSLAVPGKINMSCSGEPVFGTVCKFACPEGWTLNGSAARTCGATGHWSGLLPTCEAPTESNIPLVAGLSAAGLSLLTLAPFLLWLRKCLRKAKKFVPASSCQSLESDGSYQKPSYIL
human CYP2C9, CYP2C9 (gene 1559), sequence (P11712 whole entry, looked up): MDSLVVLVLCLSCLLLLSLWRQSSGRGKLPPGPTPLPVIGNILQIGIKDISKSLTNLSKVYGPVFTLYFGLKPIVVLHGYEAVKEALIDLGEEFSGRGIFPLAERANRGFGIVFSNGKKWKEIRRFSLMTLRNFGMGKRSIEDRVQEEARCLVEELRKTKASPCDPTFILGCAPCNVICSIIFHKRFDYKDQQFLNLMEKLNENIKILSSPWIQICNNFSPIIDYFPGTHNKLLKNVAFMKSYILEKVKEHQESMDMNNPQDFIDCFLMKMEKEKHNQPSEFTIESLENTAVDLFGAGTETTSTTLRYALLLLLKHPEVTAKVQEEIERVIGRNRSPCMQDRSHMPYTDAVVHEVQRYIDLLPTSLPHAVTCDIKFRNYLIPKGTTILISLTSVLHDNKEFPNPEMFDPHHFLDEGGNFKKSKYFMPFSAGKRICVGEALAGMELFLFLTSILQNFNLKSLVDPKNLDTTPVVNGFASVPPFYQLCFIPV
human CYP1A2, CYP1A2 (gene 1544), sequence (P05177 whole entry, looked up): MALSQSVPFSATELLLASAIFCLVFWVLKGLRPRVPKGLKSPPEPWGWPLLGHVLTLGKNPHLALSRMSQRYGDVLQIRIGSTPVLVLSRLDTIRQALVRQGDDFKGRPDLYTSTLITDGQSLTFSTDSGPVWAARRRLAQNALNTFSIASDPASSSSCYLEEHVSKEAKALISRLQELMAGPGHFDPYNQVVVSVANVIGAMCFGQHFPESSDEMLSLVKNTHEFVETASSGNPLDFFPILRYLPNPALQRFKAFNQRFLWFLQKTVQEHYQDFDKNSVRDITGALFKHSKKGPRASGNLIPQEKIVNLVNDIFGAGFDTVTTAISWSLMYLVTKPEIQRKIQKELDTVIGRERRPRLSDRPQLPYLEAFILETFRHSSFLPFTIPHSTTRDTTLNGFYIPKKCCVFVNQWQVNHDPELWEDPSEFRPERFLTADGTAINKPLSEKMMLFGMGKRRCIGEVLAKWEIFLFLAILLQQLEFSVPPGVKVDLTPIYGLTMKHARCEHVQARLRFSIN
human CYP2D6, CYP2D6 (gene 1565), sequence (P10635 whole entry, looked up): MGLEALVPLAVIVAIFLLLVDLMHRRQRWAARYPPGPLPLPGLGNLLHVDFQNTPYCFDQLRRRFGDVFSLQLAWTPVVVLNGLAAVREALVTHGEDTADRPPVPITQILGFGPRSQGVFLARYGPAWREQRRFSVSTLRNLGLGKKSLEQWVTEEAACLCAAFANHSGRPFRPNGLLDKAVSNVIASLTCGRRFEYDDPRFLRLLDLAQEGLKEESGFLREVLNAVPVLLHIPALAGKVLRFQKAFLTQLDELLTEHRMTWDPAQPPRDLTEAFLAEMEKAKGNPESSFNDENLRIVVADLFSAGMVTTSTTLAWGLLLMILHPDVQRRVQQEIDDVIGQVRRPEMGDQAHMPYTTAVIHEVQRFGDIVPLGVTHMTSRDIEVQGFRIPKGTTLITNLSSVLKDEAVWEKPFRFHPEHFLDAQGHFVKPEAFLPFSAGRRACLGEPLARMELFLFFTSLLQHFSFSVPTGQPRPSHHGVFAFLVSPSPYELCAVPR
human CYP2B6, CYP2B6 (gene 1555), sequence (P20813 whole entry, looked up): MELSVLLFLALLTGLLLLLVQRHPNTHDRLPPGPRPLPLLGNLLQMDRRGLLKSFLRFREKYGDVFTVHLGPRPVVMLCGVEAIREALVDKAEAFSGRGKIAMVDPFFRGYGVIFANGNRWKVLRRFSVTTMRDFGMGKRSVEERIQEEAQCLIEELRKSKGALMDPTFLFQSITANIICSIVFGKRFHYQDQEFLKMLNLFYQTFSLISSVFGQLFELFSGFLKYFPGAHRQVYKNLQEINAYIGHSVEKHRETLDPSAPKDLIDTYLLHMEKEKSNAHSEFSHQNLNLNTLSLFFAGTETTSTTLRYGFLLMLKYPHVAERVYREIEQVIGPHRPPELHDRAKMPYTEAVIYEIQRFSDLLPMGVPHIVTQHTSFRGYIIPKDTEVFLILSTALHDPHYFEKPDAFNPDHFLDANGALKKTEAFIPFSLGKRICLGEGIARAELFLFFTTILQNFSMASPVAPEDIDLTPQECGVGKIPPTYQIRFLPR
human Acid Phosphatase 1 (ACP1), ACP1 (gene 52), sequence (P24666 whole entry, looked up): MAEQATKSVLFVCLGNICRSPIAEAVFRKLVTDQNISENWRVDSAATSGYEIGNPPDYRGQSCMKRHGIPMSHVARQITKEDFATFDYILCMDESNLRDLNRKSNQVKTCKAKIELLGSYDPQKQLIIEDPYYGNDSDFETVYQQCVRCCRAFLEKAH
human Caspase 5 (CASP5), CASP5 (gene 838), sequence (P51878 whole entry, looked up): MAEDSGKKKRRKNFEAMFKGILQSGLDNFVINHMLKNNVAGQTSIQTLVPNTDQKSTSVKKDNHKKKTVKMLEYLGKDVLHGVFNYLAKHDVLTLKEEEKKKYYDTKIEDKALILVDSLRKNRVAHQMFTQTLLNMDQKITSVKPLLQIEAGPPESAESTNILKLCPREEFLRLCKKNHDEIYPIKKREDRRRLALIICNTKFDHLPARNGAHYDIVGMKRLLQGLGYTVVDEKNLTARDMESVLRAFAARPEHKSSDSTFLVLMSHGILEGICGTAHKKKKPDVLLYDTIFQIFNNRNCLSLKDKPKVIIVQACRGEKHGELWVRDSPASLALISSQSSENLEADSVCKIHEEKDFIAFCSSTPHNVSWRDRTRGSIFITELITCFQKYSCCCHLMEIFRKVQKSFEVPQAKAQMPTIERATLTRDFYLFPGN
human Beta-secretase (BACE), BACE1 (gene 23621), sequence (P56817 whole entry, looked up): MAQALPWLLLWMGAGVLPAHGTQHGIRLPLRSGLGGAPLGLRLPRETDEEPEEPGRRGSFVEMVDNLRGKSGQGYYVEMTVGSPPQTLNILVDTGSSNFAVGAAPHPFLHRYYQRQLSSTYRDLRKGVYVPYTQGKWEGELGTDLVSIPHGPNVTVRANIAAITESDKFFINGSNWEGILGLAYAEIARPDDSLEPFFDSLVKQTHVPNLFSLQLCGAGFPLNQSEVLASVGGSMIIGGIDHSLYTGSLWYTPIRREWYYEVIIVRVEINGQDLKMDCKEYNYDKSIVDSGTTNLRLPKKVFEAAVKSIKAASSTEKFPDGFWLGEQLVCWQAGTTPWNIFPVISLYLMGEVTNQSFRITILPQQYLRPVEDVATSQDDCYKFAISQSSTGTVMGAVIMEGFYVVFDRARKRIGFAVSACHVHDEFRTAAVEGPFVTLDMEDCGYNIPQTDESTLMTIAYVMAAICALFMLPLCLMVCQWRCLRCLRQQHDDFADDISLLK
Cytochrome P450 3A4 (Homo sapiens), sequence (P08684 whole entry, looked up): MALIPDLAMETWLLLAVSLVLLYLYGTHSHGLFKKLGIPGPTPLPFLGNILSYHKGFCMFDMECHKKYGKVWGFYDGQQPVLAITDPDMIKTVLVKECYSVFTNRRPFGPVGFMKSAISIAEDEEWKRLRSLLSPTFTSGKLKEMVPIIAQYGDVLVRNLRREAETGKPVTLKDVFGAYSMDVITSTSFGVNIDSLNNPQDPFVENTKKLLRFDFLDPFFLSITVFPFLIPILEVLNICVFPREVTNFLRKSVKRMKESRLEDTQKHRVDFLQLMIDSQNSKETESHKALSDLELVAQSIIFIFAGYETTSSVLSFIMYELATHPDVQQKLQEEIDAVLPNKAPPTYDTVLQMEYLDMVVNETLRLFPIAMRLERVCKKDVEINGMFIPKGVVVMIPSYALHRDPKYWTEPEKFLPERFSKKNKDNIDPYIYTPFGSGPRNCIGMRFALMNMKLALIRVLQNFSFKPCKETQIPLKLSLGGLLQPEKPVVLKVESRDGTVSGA

With `CC=Cc1ccc(O)c(OC)c1`, the outcome in [1], in assay [2], in assay [3], in assay [4], in assay [5] and in [6] was inactive. The molecule was classed as inactive in [7] and in assay [8].

On to `COc1ccc2c(c1)c(CC(=O)O)c(C)n2C(=O)c1ccc(Cl)cc1`, for which the outcome in assay [1], in assay [2], in [3], in assay [4], in assay [5] and in assay [6] was inactive. Besides, the molecule was called inactive in assay [7]. Besides, the AC50 in assay [9] is 10 µM (active).

Consider `Oc1ccc2ccccc2c1N=Nc1ccccc1`, for which the half-maximal activity concentration (AC50) was 4.27 µM (active) in [1] and 12.2 µM (active) in [5]. Moreover, the result in assay [2], in assay [3], in assay [4] and in [6] was inactive.

As to `O=C(N[C@@H](Cc1ccccc1)[C@@H](O)C(=O)N1C[C@@H](O)[C@@H](O)C1)c1cc2cc(Cl)ccc2[nH]1`, the outcome in assay [1], in assay [2], in assay [3], in [4], in [5] and in assay [6] was inactive. Moreover, the result in [10] was inactive.

With `NCC1(Cc2noc(=O)[nH]2)CCCCC1`, the outcome in assay [1], in [2], in assay [3], in assay [4], in [5] and in assay [6] was inactive.

Take `CCCCCCCCCCCCCO`: the AC50 in [1] was 36.4 µM (active); in [3], 33.2 µM (active); in [4], 38 µM (active); in assay [6], 37.5 µM (active). The outcome in assay [2] and in assay [5] was inactive.

For `COCCOCCOC`, the outcome in assay [1], in [2], in assay [3], in assay [4], in assay [5] and in assay [6] was inactive.

For `Cc1cccc(C)c1O`, the result in [1], in assay [2], in assay [3], in [4], in assay [5] and in assay [6] was inactive.

Regarding `Cc1cc(NC(=O)C(=O)O)cc(C)c1Oc1ccc(O)c2c1CCC2`, the outcome in assay [1], in [2], in assay [3], in [4], in assay [5] and in assay [6] was inactive.

For the molecule `CN1CCCC1=O`, the result in assay [1], in assay [2], in assay [3], in [4], in [5] and in [6] was inactive.

On to `O=C(O)Cc1ccccc1Nc1c(Cl)cccc1Cl`, for which the outcome in assay [1], in assay [2], in [3], in assay [4], in assay [6] and in assay [10] was inactive. In addition, the molecule was classed as inactive in assay [11] and in assay [12]. For the same molecule, the AC50 in assay [5] is 15.6 µM (active).

In the case of `COc1ccc(S(=O)(=O)N2C(=O)[C@@](c3ccccc3OC)(N3C[C@H](O)C[C@H]3C(=O)N(C)C)c3cc(Cl)ccc32)c(OC)c1`, the AC50 is 20 µM (active) in assay [1]; 20 µM (active) in [4]; 29.4 µM (active) in assay [5]; 29.7 µM (active) in assay [6]; 4.57 µM (active) in assay [9]; 6.95 µM (active) in [14]. The result in [2], in assay [3] and in assay [13] was inactive.

`CC(C)(C)c1cc(O)c(C(C)(C)C)cc1O`: the AC50 in assay [1] is 7.31 µM (active); in assay [3], 8.8 µM (active); in assay [5], 27.8 µM (active). Further, the outcome in assay [2], in assay [4], in [6] and in [15] was inactive.

As for `COc1ccc(C)cc1N`, the result in assay [1], in [2], in [3], in [4], in assay [5] and in assay [6] was inactive. Also, in assay [16], the call was inactive.

With `CCCCCCOCCO`, the outcome in assay [1], in assay [2], in assay [3], in assay [4], in assay [5] and in [6] was inactive. The molecule was classed as inactive in assay [15].

With `CCCCC(CC)COC(=O)CC(C(=O)OCC(CC)CCCC)S(=O)(=O)O` (stereo unspecified), the AC50 is 34.1 µM (active) in assay [1]; 38 µM (active) in assay [2]; 34.8 µM (active) in [3]; 33.6 µM (active) in [4]; 32.5 µM (active) in assay [5]; 36.2 µM (active) in assay [6]. In addition, the AC50 was 3.5 µM (active) in assay [8], 4.49 µM (active) in assay [14], 15.2 µM (active) in assay [16] and 1.35 µM (active) in assay [17].

With `CCOC(=O)C(C)(C)Oc1ccc(Cl)cc1`, the outcome in assay [1], in [2], in assay [3], in assay [4], in [5] and in [6] was inactive. The molecule was classed as inactive in [12] and in [17].

For the molecule `CC(=O)C(C)=CC1C(C)=CCCC1(C)C` (stereo unspecified), the result in assay [1], in [2], in assay [3], in assay [4], in assay [5] and in assay [6] was inactive. In addition, the molecule was classed as inactive in assay [15].

For the molecule `CCCCCCC(=O)OCC`, the outcome in [1], in assay [2], in [3], in assay [4], in assay [5] and in [6] was inactive. For the same molecule, the outcome in assay [11] was inactive. Further, the AC50 in [8] was 14.8 µM (active).

`CCCCCC(=O)O`: the result in assay [1], in assay [2], in assay [3], in assay [4], in assay [5] and in assay [6] was inactive. Further, in assay [15], the molecule was classed as inactive.

`CNCc1cc(F)ccc1Oc1ccc(Cl)c(Cl)c1`: the AC50 in [1] is 20 µM (active); in [3], 25.7 µM (active); in [4], 20 µM (active); in assay [5], 26.1 µM (active); in [14], 1.11 µM (active). Besides, the outcome in assay [2] and in [6] was inactive.
